Assay results as given in the supplement of paper PMC10849652.
The full data set covers some 7,900 targets. This sample favours those with a hit. About 0.6% of all pairs of compound and target were hits.

Each target was assayed with O=C(CCCCCCNC(=O)c1cnc(N(c2ccccc2)c2ccccc2Cl)nc1)NO [citarinostat] (assay: log2 fold change, soluble protein after heating vs DMSO (PISA); higher = thermal stabilisation; K562 cells, 10 uM, 30 min; active = over 0.2 and 3.5 SD of the protein, either way, in both replicates (recomputed)).
Method in brief: (§1)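 Soluble protein was quantified by TMTpro 16plex LC-MS/MS after channel sums were equalised. It was obtained as the supernatant after 21,000xg for 90 min from pooled aliquots of K562 cells (2×10^6 cells/mL, 10 μM compound, 30 min) heated for 3 min across 48°C-58°C and extracted in PBS with 0.5% NP-40 at 4°C. Thermal stability values are relative to control samples and come from duplicates. They are given as log2 fold changes.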

UniProt P36507, sequence (P36507 whole entry, looked up): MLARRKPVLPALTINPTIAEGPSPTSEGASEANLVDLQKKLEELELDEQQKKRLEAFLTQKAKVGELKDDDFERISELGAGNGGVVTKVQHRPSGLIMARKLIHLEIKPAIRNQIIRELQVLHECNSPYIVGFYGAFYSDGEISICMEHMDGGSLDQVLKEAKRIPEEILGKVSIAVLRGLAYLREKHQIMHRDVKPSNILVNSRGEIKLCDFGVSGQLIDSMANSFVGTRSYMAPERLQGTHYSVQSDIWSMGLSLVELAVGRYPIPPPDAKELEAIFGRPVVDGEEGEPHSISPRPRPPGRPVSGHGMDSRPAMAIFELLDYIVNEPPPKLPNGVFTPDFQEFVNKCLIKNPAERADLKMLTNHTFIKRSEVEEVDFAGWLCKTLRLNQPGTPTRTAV
UniProt Q68DH5, sequence (Q68DH5 whole entry, looked up): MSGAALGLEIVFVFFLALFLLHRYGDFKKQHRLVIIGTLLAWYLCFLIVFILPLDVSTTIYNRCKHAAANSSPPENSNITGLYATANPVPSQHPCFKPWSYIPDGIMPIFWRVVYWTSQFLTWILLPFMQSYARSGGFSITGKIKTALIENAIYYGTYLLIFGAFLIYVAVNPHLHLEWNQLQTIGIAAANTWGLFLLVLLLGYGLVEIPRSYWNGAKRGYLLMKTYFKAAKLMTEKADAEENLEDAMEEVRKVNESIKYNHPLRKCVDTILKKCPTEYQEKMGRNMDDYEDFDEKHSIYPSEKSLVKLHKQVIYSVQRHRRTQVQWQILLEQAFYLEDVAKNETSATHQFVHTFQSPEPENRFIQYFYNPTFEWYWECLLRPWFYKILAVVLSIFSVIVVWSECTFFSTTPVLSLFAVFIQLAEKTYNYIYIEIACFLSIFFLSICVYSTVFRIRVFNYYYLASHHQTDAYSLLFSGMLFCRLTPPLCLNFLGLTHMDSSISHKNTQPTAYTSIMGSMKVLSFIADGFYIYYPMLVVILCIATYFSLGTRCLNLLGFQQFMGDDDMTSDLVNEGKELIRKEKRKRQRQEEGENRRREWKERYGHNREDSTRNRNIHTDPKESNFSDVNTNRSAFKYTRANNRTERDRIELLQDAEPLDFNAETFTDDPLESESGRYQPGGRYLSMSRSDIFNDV
UniProt O43766, sequence (O43766 whole entry, looked up): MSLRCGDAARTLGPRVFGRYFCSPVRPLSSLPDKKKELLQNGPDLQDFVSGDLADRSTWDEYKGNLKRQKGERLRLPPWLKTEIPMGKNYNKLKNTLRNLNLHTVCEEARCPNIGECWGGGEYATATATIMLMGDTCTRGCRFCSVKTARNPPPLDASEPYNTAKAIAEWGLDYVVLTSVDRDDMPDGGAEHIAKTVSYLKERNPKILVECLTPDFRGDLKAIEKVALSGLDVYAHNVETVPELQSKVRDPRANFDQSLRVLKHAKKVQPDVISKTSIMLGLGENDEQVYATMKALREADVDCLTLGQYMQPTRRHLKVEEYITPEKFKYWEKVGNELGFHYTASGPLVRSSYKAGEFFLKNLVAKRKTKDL
UniProt P53778, sequence (P53778 whole entry, looked up): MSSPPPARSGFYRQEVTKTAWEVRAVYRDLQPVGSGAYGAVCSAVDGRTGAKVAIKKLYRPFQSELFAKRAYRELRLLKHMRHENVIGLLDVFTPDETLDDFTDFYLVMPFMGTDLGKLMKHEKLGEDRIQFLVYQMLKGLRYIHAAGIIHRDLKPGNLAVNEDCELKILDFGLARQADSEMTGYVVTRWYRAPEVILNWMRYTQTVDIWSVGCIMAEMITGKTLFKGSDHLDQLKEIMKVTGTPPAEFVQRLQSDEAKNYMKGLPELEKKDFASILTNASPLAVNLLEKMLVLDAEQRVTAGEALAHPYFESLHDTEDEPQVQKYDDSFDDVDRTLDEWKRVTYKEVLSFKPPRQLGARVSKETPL
UniProt Q08431, sequence (Q08431 whole entry, looked up): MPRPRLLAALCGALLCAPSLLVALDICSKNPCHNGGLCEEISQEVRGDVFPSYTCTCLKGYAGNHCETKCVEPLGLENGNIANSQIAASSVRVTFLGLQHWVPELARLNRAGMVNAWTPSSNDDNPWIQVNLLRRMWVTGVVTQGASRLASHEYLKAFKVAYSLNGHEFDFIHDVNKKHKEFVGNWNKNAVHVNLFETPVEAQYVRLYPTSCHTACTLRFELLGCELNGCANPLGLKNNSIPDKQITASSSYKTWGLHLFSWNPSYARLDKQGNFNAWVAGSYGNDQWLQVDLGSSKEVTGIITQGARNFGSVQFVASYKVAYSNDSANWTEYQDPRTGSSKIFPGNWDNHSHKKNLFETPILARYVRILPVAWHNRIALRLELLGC
UniProt O14880, sequence (O14880 whole entry, looked up): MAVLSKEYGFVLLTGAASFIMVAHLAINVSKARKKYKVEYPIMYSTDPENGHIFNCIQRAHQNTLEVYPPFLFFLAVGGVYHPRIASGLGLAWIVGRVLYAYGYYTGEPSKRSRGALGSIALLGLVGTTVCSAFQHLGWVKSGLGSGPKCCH
UniProt Q9BPX6, sequence (Q9BPX6 whole entry, looked up): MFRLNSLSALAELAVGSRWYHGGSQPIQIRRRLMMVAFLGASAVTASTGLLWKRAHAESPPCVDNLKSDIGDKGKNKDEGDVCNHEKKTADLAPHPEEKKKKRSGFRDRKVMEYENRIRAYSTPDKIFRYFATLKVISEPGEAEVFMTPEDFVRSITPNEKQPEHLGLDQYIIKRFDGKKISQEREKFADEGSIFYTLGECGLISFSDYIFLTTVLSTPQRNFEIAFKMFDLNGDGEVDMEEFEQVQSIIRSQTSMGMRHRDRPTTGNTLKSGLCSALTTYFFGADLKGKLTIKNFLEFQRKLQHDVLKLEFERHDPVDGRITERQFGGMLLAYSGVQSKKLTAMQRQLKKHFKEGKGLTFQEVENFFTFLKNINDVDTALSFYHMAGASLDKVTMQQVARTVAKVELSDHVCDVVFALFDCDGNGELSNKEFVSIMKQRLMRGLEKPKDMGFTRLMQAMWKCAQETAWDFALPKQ
UniProt Q16644, sequence (Q16644 whole entry, looked up): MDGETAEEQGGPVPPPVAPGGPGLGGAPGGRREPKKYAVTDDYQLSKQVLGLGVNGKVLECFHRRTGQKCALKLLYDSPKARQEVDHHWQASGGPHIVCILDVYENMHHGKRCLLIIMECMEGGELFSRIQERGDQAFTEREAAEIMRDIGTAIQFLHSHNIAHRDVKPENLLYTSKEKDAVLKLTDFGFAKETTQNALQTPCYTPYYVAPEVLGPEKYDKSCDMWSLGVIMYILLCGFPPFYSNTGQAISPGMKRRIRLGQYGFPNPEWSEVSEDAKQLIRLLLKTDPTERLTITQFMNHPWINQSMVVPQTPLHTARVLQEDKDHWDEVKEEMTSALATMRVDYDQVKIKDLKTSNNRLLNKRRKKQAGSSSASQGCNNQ
UniProt Q9Y2U8, sequence (Q9Y2U8 whole entry, looked up): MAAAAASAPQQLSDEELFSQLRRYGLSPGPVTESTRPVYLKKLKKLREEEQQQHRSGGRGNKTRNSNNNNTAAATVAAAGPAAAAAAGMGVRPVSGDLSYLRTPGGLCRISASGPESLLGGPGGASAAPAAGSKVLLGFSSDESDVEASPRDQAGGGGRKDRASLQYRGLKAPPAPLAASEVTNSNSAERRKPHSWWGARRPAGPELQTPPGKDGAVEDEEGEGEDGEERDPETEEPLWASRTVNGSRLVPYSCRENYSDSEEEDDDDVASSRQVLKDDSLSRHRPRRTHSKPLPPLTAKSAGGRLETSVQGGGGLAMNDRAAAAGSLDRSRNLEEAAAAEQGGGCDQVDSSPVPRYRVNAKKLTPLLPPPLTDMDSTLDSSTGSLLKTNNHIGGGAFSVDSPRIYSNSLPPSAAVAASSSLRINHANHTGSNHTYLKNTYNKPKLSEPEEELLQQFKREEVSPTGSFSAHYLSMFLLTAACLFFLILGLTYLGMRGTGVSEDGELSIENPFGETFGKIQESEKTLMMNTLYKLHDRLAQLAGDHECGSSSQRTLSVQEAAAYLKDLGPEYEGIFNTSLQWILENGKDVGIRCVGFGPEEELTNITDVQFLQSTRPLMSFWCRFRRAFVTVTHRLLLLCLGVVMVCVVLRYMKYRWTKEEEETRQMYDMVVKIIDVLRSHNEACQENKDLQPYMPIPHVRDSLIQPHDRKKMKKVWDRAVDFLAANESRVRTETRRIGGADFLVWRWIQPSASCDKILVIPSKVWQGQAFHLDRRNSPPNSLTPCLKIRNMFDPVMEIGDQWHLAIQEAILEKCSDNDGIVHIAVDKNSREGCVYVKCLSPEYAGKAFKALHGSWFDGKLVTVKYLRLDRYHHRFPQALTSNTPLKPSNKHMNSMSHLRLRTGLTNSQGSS
UniProt P27448, sequence (P27448 whole entry, looked up): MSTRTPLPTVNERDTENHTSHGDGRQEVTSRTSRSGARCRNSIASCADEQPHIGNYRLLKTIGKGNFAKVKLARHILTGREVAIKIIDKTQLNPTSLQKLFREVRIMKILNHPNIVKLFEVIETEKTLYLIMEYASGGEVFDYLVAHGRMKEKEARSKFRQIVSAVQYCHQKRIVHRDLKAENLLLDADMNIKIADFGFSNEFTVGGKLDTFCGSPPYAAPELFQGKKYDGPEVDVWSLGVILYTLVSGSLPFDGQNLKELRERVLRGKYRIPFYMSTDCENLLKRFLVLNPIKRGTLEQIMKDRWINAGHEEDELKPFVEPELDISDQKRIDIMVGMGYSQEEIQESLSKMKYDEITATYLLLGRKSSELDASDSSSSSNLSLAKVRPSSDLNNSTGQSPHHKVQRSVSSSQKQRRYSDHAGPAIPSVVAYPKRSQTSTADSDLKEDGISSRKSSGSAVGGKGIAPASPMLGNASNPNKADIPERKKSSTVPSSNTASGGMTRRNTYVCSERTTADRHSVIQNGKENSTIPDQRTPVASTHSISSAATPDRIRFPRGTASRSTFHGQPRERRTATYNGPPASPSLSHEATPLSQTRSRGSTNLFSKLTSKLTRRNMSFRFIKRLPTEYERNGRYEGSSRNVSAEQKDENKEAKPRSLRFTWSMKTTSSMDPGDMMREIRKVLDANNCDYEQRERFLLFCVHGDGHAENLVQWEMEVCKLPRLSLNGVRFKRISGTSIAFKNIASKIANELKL

log2 fold change, inactive:
KRAS isoform 2 (UniProt P01116) -0.018
LEMD3 (UniProt Q9Y2U8) 0.053
LIMD1 (UniProt Q9UGP4) 0.052
LMF2 (UniProt Q9BU23) -0.068
IPO13 (UniProt O94829) 0.067
LNPEP (UniProt Q9UIQ6) 0.056
MAGOHB (UniProt Q96A72) 0.043
MAP3K7 (UniProt O43318) 0.063
KPNB1 (UniProt Q14974) 0.097
MAPK12 (UniProt P53778) 0.046
MEPCE (UniProt Q7L2J0) 0.005
ILF2 (UniProt Q12905) -0.037
MAPKAPK3 (UniProt Q16644) -0.012
MCL1 (UniProt Q07820) -0.079
MDN1 (UniProt Q9NU22) 0.075
MAP3K4 isoform 2 (UniProt Q9Y6R4) 0.006
MAP2K2 (UniProt P36507) -0.051
KCTD2 (UniProt Q14681) -0.274
MARK3 (UniProt P27448) 0.103
LUC7L2 (UniProt Q9Y383) 0.074
LMNB1 (UniProt P20700) 0.033
MICOS13 (UniProt Q5XKP0) 0.028
IMMT isoform 2 (UniProt Q16891) 0.042
KEAP1 (UniProt Q14145) -0.005
MAGI1 (UniProt Q96QZ7) 0.022
MGST3 (UniProt O14880) -0.005
MICU1 isoform 3 (UniProt Q9BPX6) 0.053
MAP4 (UniProt E7EVA0) -0.164
LNPK (UniProt Q9C0E8) 0.002
KIF1B isoform 4 (UniProt O60333) 0.054
LIAS (UniProt O43766) -0.093
MAPK8 isoform 3 (UniProt P45983) -0.049
MFGE8 (UniProt Q08431) -0.036
KHDC4 (UniProt Q7Z7F0) 0.08
LUC7L3 (UniProt O95232) 0.083
LTN1 isoform 3 (UniProt O94822) 0.048
LPCAT3 (UniProt Q6P1A2) 0.087
LMBRD2 (UniProt Q68DH5) 0.057
KPNA6 (UniProt O60684) 0.047

The targets below were run with O=C(O)c1ccc2c(c1)nc(Nc1cccc(Cl)c1)c1ccncc12 [silmitasertib] in the same assay as above.
Method in brief: as §1

log2 fold change, inactive:
KRAS isoform 2 (UniProt P01116) 0.001
LEMD3 (UniProt Q9Y2U8) -0.068
LIMD1 (UniProt Q9UGP4) 0.03
LMF2 (UniProt Q9BU23) 0.008
IPO13 (UniProt O94829) 0.081
LNPEP (UniProt Q9UIQ6) 0.002
MAGOHB (UniProt Q96A72) -0.006
MAP3K7 (UniProt O43318) 0.004
KPNB1 (UniProt Q14974) 0.099
MAPK12 (UniProt P53778) -0.006
MEPCE (UniProt Q7L2J0) 0.02
ILF2 (UniProt Q12905) 0.13
MAPKAPK3 (UniProt Q16644) 0.18
MCL1 (UniProt Q07820) 0.034
MDN1 (UniProt Q9NU22) -0.037
MAP3K4 isoform 2 (UniProt Q9Y6R4) 0
MAP2K2 (UniProt P36507) -0.098
KCTD2 (UniProt Q14681) 0.119
MARK3 (UniProt P27448) -0.02
LUC7L2 (UniProt Q9Y383) -0.233
LMNB1 (UniProt P20700) 0.097
MICOS13 (UniProt Q5XKP0) -0.02
IMMT isoform 2 (UniProt Q16891) -0.066
KEAP1 (UniProt Q14145) 0.122
MAGI1 (UniProt Q96QZ7) 0.125
MGST3 (UniProt O14880) -0.011
MICU1 isoform 3 (UniProt Q9BPX6) 0.117
MAP4 (UniProt E7EVA0) 0.003
LNPK (UniProt Q9C0E8) 0.072
KIF1B isoform 4 (UniProt O60333) 0.009
LIAS (UniProt O43766) 0.026
MAPK8 isoform 3 (UniProt P45983) 0.008
MFGE8 (UniProt Q08431) 0.117
KHDC4 (UniProt Q7Z7F0) 0.01
LUC7L3 (UniProt O95232) -0.156
LTN1 isoform 3 (UniProt O94822) 0.035
LPCAT3 (UniProt Q6P1A2) 0.05
LMBRD2 (UniProt Q68DH5) -0.049
KPNA6 (UniProt O60684) 0.219
